The record followed here is PubChem BioAssay.

The test system of this assay is Lefty1. The experiment in a line: Lefty1 protein binding to printed compounds – biochemical, small-molecule microarray, 635/667 nm fluorescence, primary screen (AID 1139). Conditions: fluorescence 635/667, higher = more signal.
For `O=C(O)C1=CC[C@H]2C(=O)N(c3ccccc3)C(=O)[C@@H]12`, the composite z-score was found to be 0.0347.

`CCc1cccc(NC(=O)O[C@H]2[C@H](OC(=O)Nc3ccccc3-c3ccccc3)[C@H](OC(=O)Nc3ccccc3-c3ccccc3)[C@@H](OC)O[C@@H]2CO)c1`: the composite z-score came out at 1.21.

As for `C=C(COC)/C(=C/C[C@@H](OC(C)=O)c1cccc(OCCO)c1)c1cnc2ccccc2c1`, the composite z-score is 1.24.

As to `Cc1ccc(S[C@]2(C(=O)NCc3ccccc3)CC(=O)N(Cc3ccccc3C(F)(F)F)[C@@H]2c2ccc(CO)cc2I)cc1`, the composite z-score is -1.25.

Compound `COCCOC(=O)N1C(=O)[C@@]2(c3cc(C#CC4(O)CCCCCC4)ccc31)[C@H](C(N)=O)[C@H]1C(=O)O[C@H](c3ccccc3)[C@H](c3ccccc3)N1[C@@H]2c1ccc(OCCO)cc1` yielded a composite z-score of 0.673.

In turn, `COc1c(C)cc(-c2cc3c(c(CCc4ccccc4)n2)[Si](C(C)C)(C(C)C)O[C@H]3c2ccccc2)cc1C` came in with a composite z-score of 0.268.

Take `COC(=O)[C@@]1(Cc2ccc(F)cc2)[C@H]2c3cc(C(=O)N(C)C)n(Cc4cccc5ccccc45)c3C[C@H]2CN1C(=O)c1ccccc1`: the composite z-score is -0.446.

For `CC(C)C[C@@H]1NC(=O)[C@@H]2C[C@H](C(=O)NCCCCCNC(=O)CS)[C@H](c3ccc(O)cc3)N2C1=O`, the composite z-score is 0.627.

As to `C=C[C@@H](CO)NS(=O)(=O)c1ccc(Br)cc1`, the composite z-score was -0.809.

For the compound `COC(=O)[C@@]1(Cc2ccc(F)cc2)[C@H]2c3cc(C(=O)N(C)C)n(CCF)c3C[C@H]2CN1C(=O)c1ccccc1`, the composite z-score is -0.45.

The compound `COC(=O)[C@@]1(Cc2ccccc2)[C@H]2c3cc(C(=O)N(C)C)n(Cc4nc5ccccc5[nH]4)c3C[C@H]2CN1C(=O)c1ccccc1` showed a composite z-score of -0.414.

In turn, `C=C(C(=O)CC[C@@H](OC(=O)c1ccccc1-c1ccccc1C(=O)O)c1ccc(OCCO)cc1)C(C)C` yielded a composite z-score of 1.26.

Consider `COCCOC(=O)N1C(=O)[C@@]2(c3cc(C#CCCO)ccc31)[C@H](C(=O)N1CCN(c3ncccn3)CC1)[C@H]1C(=O)O[C@H](c3ccccc3)[C@H](c3ccccc3)N1[C@@H]2c1ccc(OCCO)cc1`, for which the composite z-score was 0.92.

For `O=C1OC[C@@H](c2ccccc2)n2cc(/C=C/c3ccccc3)cc21`, the composite z-score is -0.0599.

Regarding `CCOC(=O)C[C@H]1[C@H](OC(=O)c2cc3ccccc3oc2=O)[C@@H](NC(=O)Cc2ccc(OC)cc2)c2cc(OCCCO)ccc2N1C(=O)Cc1ccc(OC)cc1`, the composite z-score was found to be 0.983.

On to `C=CCN1C(=O)[C@@]2(O[C@@H](CCO)[C@H]([Si](C)(C)c3ccc(OC)cc3)[C@H]2C)c2cc(N3CCCCC3=O)ccc21`, for which the composite z-score came to 1.23.

Turning to `COc1ccc(CCNC(=O)[C@@]2(C)c3ccccc3C(=O)N(Cc3ccc(OC(F)(F)F)cc3)[C@H]2c2ccc(CO)cc2)cc1`, the composite z-score came to 0.268.

Turning to `COC(=O)[C@@]1(Cc2ccccc2)[C@H]2c3cc(C(=O)N(C)C)n(CCF)c3C[C@H]2CN1C(=O)c1ccccc1`, the composite z-score was -0.773.

The compound `COc1ccc(NN2C(C(O)c3ccc(F)cc3)C=CC3C(=O)N(C4CCCCC4)C(=O)C32)cc1` (stereo not given) displayed a composite z-score of 0.174.

In the case of `COC(=O)[C@@]1(Cc2ccc(F)cc2)[C@H]2c3cc(C(=O)N(C)C)n(Cc4ccsc4Br)c3C[C@H]2CN1C(=O)c1ccccc1`, the composite z-score is -0.675.

`COc1ccc(NN2C(C(O)c3ccccc3)C=CC3C(=O)N(C4CCCCC4)C(=O)C32)cc1` (stereo not given) displayed a composite z-score of 0.769.

Compound `C=CC[C@H](OC(=O)Nc1ccc(SC)cc1)c1ccc(O)c(F)c1` registered a composite z-score of -0.173.

`CO[C@H]1O[C@H](CO)[C@@H](OC(=O)CCc2ccccc2)[C@@H]2OC(=O)[C@@H](Cc3ccc4ccccc4c3)C/C=C/C[C@H](Cc3ccc4ccccc4c3)C(=O)O[C@@H]12`: the composite z-score was -0.346.

Compound `COC(=O)[C@H](Cc1ccccc1)N1CC(C)(OC)O[C@@H](Cc2ccccc2)[C@H]1/C=C/C1CC1` (stereo not given in full) came in with a composite z-score of -0.14.

Turning to `C[C@H]1C2[C@H](Cc3ccccc3)NC(=O)[C@]23C(=O)N[C@@H](Cc2ccccc2)C(=O)N2CCC[C@H]2C(=O)NC/C=C/CC/C=C/C3[C@@H]2O[C@]12C` (stereo not given in full), the composite z-score is 0.754.

In turn, `C=C(C(=O)CC[C@@H](OC(=O)c1ccccc1-c1ccccc1C(=O)O)c1cccc(OCCO)c1)C(C)C` showed a composite z-score of 1.69.

With `C=C(CCCC)C(=O)CC[C@H](OC(=O)c1ccccc1-c1ccccc1C(=O)O)c1cccc(OCCO)c1`, the composite z-score was 0.191.

For the compound `C=C(CCCC)/C(=C/C[C@@H](OC(C)=O)c1cccc(OCCO)c1)c1cc(C(=O)OC)ccc1OC`, the composite z-score worked out at 1.08.

With `CCCCCN1CC=CC23O[C@@H]4/C=C\CCCOC(=O)C4[C@H]2C(=O)N(CCO)[C@@H]3C1=O` (stereo not given in full), the composite z-score stood at 0.126.

`O=C1NC(=O)C2C1C=CC(C(O)C1CCCCC1)N2Nc1ccccn1` (stereo not given) had a composite z-score of 0.119.

`COC(=O)C1(CC(C)C)C=C2C(=C(C)C(=O)C2C)CN1` (stereo not given) yielded a composite z-score of -0.368.

Turning to `Cc1ccc(N2C(=O)c3ccccc3[C@@H](C(=O)NCCN3CCOCC3)[C@@H]2c2ccc(CO)cc2)nc1`, the composite z-score is -0.702.

`COCCOC(=O)N1C(=O)[C@@]2(c3cc(C#CCNC(N)=O)ccc31)[C@H](c1ccc(O)cc1)N1[C@H](c3ccccc3)[C@H](c3ccccc3)OC(=O)[C@H]1[C@@H]2C(=O)N1CCc2cc(OC)c(OC)cc2C1` had a composite z-score of 0.8.

As for `O=C(NC1CC1)[C@@H]1c2ccccc2C(=O)N(C2CCCCC2)[C@H]1c1ccc(CO)cc1`, the composite z-score is -0.413.

For the compound `COc1ccc([Si](C)(C)[C@@H]2[C@@H](CC(=O)N(CCO)Cc3ccccc3)O[C@]3(C(=O)N(Cc4cccc(I)c4)c4ccccc43)[C@H]2C)cc1`, the composite z-score amounted to 1.51.
